The full ranking holds about 68,000 sequences; the median of “fluorescence intensity (a.u.)” is about 9,100, and the highest 2% start at about 16,000. Only a selection was taken, and the highest values are over-represented in it overall.

This passage reports binding signal results from paper PMC7819943, “Rice protein-binding microarrays: a tool to detect cis-acting elements near promoter regions in rice”.

Sequence of OsWRKY34 (Q0JBA9 entry or part of it): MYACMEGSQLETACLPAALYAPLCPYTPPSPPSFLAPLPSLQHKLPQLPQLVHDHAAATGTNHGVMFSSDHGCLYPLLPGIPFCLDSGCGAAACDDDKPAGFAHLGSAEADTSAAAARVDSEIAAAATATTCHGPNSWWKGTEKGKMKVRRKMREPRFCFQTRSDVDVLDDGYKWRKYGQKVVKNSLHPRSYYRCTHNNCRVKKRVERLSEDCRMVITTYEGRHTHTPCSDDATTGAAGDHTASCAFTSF

The experiment addresses OsWRKY34 (Oryza sativa, UniProt Q0JBA9 1-250). In words: protein-binding microarray (RPBM); PBS, 2% BSA, 51.3 ng/ul salmon testes DNA, 50 uM zinc acetate, 200 nM TF, 25 C, 1 h; high values mean tight binding. As to conditions: protein: recombinant; tags: N-terminal polyhistidine and DsRed monomer fusion (pET32a); label: CyDye5-dUTP incorporated in the synthesized complementary strand; 3' TTTTT single-stranded linker to array surface; dsDNA, one strand shown. The gist of the method: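 Per-feature fluorescence intensity (arbitrary units), read on an Axon 4000B scanner, is the binding signal. Transcription factors carrying an N-terminal polyhistidine tag and DsRed fusion were expressed in E. coli BL21-CodonPlus and purified on Ni–NTA. A custom Agilent array, made double-stranded by primer extension with Cy5-dUTP and blocked with 2% BSA, was incubated with 200 nM protein in PBS, 2% BSA, salmon testes DNA and 50 µM zinc acetate at 25 °C for 1 h and then washed.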
For the sequence “CGTGTGGGTGGGTGGGTGGAGTGGACTGGTTTCTGTGAGCCGGAGTCACCTAGTGCAG”, the binding signal is 18500 fluorescence intensity (a.u.).
Under “AACTTCGCAAGAGGCATGCTCTCCAGCCTCAATTTTCATGCGGAGTCACCTAGTGCAG” stands 8410 fluorescence intensity (a.u.); under “CCTCATTAGCTAGCTTTTTAGGGTGGGGAAGGCCCTTTACCGGAGTCACCTAGTGCAG”, 12700 fluorescence intensity (a.u.); under “AGTGGTGCATTCTGTTTTTTTATATATTATTATTTGTTTACGGAGTCACCTAGTGCAG”, 9050 fluorescence intensity (a.u.).
Consider “CATCTTACCTTACGTCCACCGCATCTCATCCTTTGCTGTTCGGAGTCACCTAGTGCAG”, for which the binding signal was 12200 fluorescence intensity (a.u.).
For “GGCGCCGTCGTCTTCTTTCCCACGCCGCCGCCGCCGTCAACGGAGTCACCTAGTGCAG”, the binding signal is 8600 fluorescence intensity (a.u.).
Under “TTTTGTTCGCTACTATAGGCCCACACGTCTGTGCCCATGGCGGAGTCACCTAGTGCAG” stands 8660 fluorescence intensity (a.u.); under “CGATCAACGTTTGACTATTTGTTTTATTCAAAATTTTTGTCGGAGTCACCTAGTGCAG”, 9460 fluorescence intensity (a.u.); under “AGCTGCCACAAGCCGAAGGCACGTTGACTTAAAAGAAGCCCGGAGTCACCTAGTGCAG”, 10700 fluorescence intensity (a.u.).
As for “ATCAAACCACTTCCATCTCTCAATTCTCAAGCACACACACCGGAGTCACCTAGTGCAG”, the binding signal is 8310 fluorescence intensity (a.u.).
The value for “CTCACCTACCGCATCTGTGTTCCTTTTGCTTTCTTTCTTTCGGAGTCACCTAGTGCAG” was 18100 fluorescence intensity (a.u.); that for “ACCACGGCAAGCCCCTCGCCGAGTCTCTCATCATCGTCGACGGAGTCACCTAGTGCAG” was 8830 fluorescence intensity (a.u.).
Take “CGCTCGGCGGTGAGGTGGAGGTGGAGGTGGGTGGGAGATGCGGAGTCACCTAGTGCAG”: the binding signal is 12900 fluorescence intensity (a.u.).
The value for “CGTCGCTTGGGGTGGTGTTGGTGGTTCTGAATTTTGATTGCGGAGTCACCTAGTGCAG” was 19200 fluorescence intensity (a.u.); that for “GGCTGGGGTGGGCTCTACTTGACAGACTGATACTCCTACTCGGAGTCACCTAGTGCAG” was 19600 fluorescence intensity (a.u.).
Under “AAGGTTCGTTTCATTTTTTTTTACTTAATTAACTATTCCTCGGAGTCACCTAGTGCAG” stands 8740 fluorescence intensity (a.u.); under “TTTATTAGTTTGTGTCCTGGTTTTCTTTTTCAGTTAGATTCGGAGTCACCTAGTGCAG”, 8430 fluorescence intensity (a.u.).
Under “CCGCCGCCGTTCCGTTTTTTCTCTCTCGCGCCGCCGCCAGCGGAGTCACCTAGTGCAG” stands 17300 fluorescence intensity (a.u.); under “CTGACATGCGTCGCCATTGACTTTCGCCGCCGCCGCCGCGCGGAGTCACCTAGTGCAG”, 9140 fluorescence intensity (a.u.).
In the case of “GAAGTGAATAGTAGAGGGTTTTGATGGGTTGGGAAGAGAACGGAGTCACCTAGTGCAG”, the binding signal is 11200 fluorescence intensity (a.u.).
On to “CGGCGGCGGTGGTGGGGAGGAGGAGGGCCAGCGGCAGCAACGGAGTCACCTAGTGCAG”, for which the binding signal is 17500 fluorescence intensity (a.u.).
Under “ATCGACCCTTGCGCGGACTCCGCTCTCTTGTTGACCACCTCGGAGTCACCTAGTGCAG” stands 14600 fluorescence intensity (a.u.); under “CCTATGAAGAAACTTACGCTGACGGCTGACCTAAACGTGCCGGAGTCACCTAGTGCAG”, 11000 fluorescence intensity (a.u.); under “GTCTAGTATAAATCAACGCCACACCACTTGCCTAGTCATCCGGAGTCACCTAGTGCAG”, 8070 fluorescence intensity (a.u.).
In the case of “ATGCTGAATTGGGTTGGGCTGGGGAGGAATTATAGACTATCGGAGTCACCTAGTGCAG”, the binding signal is 17500 fluorescence intensity (a.u.).
The value for “AATGTTTGACACCGTTGACTTTTTAACACATGTTTGACCGCGGAGTCACCTAGTGCAG” was 39300 fluorescence intensity (a.u.).
Under “CTGCTTTTATAGTTTGGTGGGCTTTTCTTTGCTAGTGGGCCGGAGTCACCTAGTGCAG” stands 10600 fluorescence intensity (a.u.); under “CGTTCTCTGTCTGTCCCGCACTCCCGCCTTTTGCCAAAGCCGGAGTCACCTAGTGCAG”, 9610 fluorescence intensity (a.u.); under “CCCTCTCTCTATTTAAGCAAGCACATTCTCCTCTTCTTCTCGGAGTCACCTAGTGCAG”, 8240 fluorescence intensity (a.u.).
The value for “GGTGAGTTCTTGATTTGGGCGTGGAGCTTTTTTTCTTGGTCGGAGTCACCTAGTGCAG” was 8170 fluorescence intensity (a.u.); that for “CGTGTCTTGTGTGTTTCCTGTCTCGCGAGCCTTCCACATACGGAGTCACCTAGTGCAG” was 15000 fluorescence intensity (a.u.).
Regarding “TCTGCCTTGAAGTGGTACCGTGGGTGGGAGGGTAGTTATGCGGAGTCACCTAGTGCAG”, the binding signal was 11500 fluorescence intensity (a.u.).
Under “AGCCACAAATCCTTATTCGTTCAATTGTTTTTCTTCCTCTCGGAGTCACCTAGTGCAG” stands 8140 fluorescence intensity (a.u.); under “ACCCACTGATCACGAAATCCACACACTGGCCACATCCAAACGGAGTCACCTAGTGCAG”, 8340 fluorescence intensity (a.u.).
Consider “GGGTTGGGTGGGTGCTGTAATATGGGGAGATACTGACTACCGGAGTCACCTAGTGCAG”, for which the binding signal is 19200 fluorescence intensity (a.u.).
As to “GCTGCGCACCTAATGCTACTGTTTTGTTAGTATTTATTTACGGAGTCACCTAGTGCAG”, the binding signal was 8460 fluorescence intensity (a.u.).
Under “AAATTTGTTATTTTTGTTTCGAATTATATAATTCGAATTTCGGAGTCACCTAGTGCAG” stands 9450 fluorescence intensity (a.u.); under “CCCCAACCCGCCGCCAGCCACCGAGCTCGCCACCGTCTCCCGGAGTCACCTAGTGCAG”, 8970 fluorescence intensity (a.u.).
In the case of “TTAAACGGTCATTCTTGTGTTTTTCCTGTATTTTCTAATCCGGAGTCACCTAGTGCAG”, the binding signal is 9220 fluorescence intensity (a.u.).
On to “TTTAATGTATCACACCGTTAATTTTTTTTCAACGTTTGACCGGAGTCACCTAGTGCAG”, for which the binding signal is 8900 fluorescence intensity (a.u.).
Under “TTGGTGAGGGTTTGGGTTTGGTGGTGGAGTGGAGTGGAGTCGGAGTCACCTAGTGCAG” stands 10700 fluorescence intensity (a.u.); under “ACTGTAGCCCATTTTTGATATGGCCAAGGCCCACATAGCACGGAGTCACCTAGTGCAG”, 8260 fluorescence intensity (a.u.).
